The record followed here is PubChem BioAssay (Tox21).

Values without a mark were called inactive. Active and inactive are the calls of the source. Calls come from the whole dose curve; as a rule, active = well fitted curve in the direction sought with a large enough effect in the repeat runs; inconclusive = weak or mixed curves; inactive = flat fitted curve, though single readings scatter.
% is set by controls: 0 for no effect and ±100 for the full control effect.

This assay in a line: qHTS assay to test for compound auto fluorescence at 590 nm (red) in HepG2 cell free culture (AID 720684). The settings on record: cell-free medium autofluorescence, red 540/590 nm; series mostly up to 91.3 µM. From the text: U.S. Tox21 Program National Center for Advancing Translational Sciences [NCATS] NIH Chemical Genomics Center [NCGC] U.S. Environmental Protection Agency [EPA] National Institutes of Environmental Health Sciences [NIEHS] National Toxicology Program [NTP] U.S. Food and Drug Administration [FDA] Tox21 Assay Overview: Compound auto fluorescence often interferes with screening of the compound library against various biological targets and signaling pathways. Some of these compounds may have fluorophoric properties. Such properties may interfere with the assay outputs resulting in false positives and/or negatives. To decrease such complications and ensure the compound activities are relevant in terms of biological response, the Tox21 10K compound library was screened for auto fluorescence. From the fluorophores used as reporter signals in our screening assays, the auto fluorescence equivalencies of compounds against three fluorophores have been evaluated: Triamterene, Fluorescein and Rose Bengal sodium for blue, green and red fluorescence, respectively. The fluorescence intensities were measured using Excitation/Emission wavelengths at 405/460nm, 485/535nm and 540/590nm for blue, green and red labels, respectively. This assay includes the red fluorescence data.
Tox21 Assay Protocol Summary: 5 uL of culture medium (MEM containing 10% FBS) per well was dispensed into black wall/clear bottom 1536-well plates using a Multidrop Combi Dispenser (ThermoFisher Scientific, Waltham, MA). After 23 nL compound or DMSO vehicle was transferred into assay plate by a pintool work station (Kalypsys, San Diego, CA), fluorescence intensities in the assay plates were measured by an Envision (PerkinElmer, Shelton, CT) plate reader using three labels for measuring blue, green and red fluorescence at […] 460, 535 and 590nm respectively.
Regarding `CCOC(=O)CC(=O)c1cc(F)c(Cl)nc1Cl`, the outcome was inactive.
The same measure, in the same setting: the same measure for `COc1ccccc1OC(=O)Oc1ccccc1OC`: “inactive”.
Turning to `Cc1ncsc1CCO`, the call was inactive.
The same measure, in the same setting: the same measure for `Nc1ccc(C(=O)Nc2ccccc2N)cc1`: “inactive”.
Turning to `NCCCN(CCO)CCO`, the outcome was inactive.
As to `CC(=O)c1c(C)c([N+](=O)[O-])c(C(C)(C)C)c([N+](=O)[O-])c1C`, the outcome was inactive.
As to `O=c1[nH]cnc2ccccc12`, the outcome was inactive.
For `N=C(N=C(N)N)N1CCOCC1`, the fluorescence, % of Rose Bengal was 0.0286% [at 18.6 µM].
For the compound `SC1CCCC1`, the compound was classed as inactive.
On to `CCC(=O)OC(C)(C)C1CC=C(C)CC1` (stereo not given), for which the compound was called inactive.
Consider `O=C(NS(=O)(=O)/C=C/c1cccs1)c1ccc(F)cc1Br`, for which the call was inactive.
`Cc1ccc(C(N)=O)cc1N`: the result was inactive.
In the case of `C=CC(=O)OCC(C)OCC(C)OCC(C)OC(=O)C=C` (stereo not given), the call was inactive.
Still for that read-out and setting: the same measure for `Cc1cc(NC(=O)C(=O)O)cc(C)c1Oc1ccc(O)c2c1CCC2`: “inactive”.
Regarding `C=C(C)C(=O)OC(C)C`, the call was inactive.
As to `NCCCOCCOCCOCCCN`, the compound was called inactive.
Turning to `CC(C)NCC(O)COc1ccc(CC(N)=O)cc1` (stereo not given), the compound was classed as inactive.
For the compound `CCCCCOC(=O)c1ccc(O)cc1`, the compound was called inactive.
For the compound `CCCCOCCOCCOCCOCCO`, the compound was classed as inactive.
For the compound `CCN(CC)C(C)CN1c2ccccc2Sc2ccccc21` (stereo not given), the fluorescence, % of Rose Bengal was -0.332% [at 18.6 µM].
For `Oc1ccc(C(O)CNCCCCCCNCC(O)c2ccc(O)c(O)c2)cc1O` (stereo not given), the call was inactive.
Same read-out and setting: the same measure for `O=C(O)Cn1c(C(=O)Nc2nc(-c3ccccc3Cl)cs2)cc2ccccc21`: “inactive”; for `C=CCCCCCC`: “inactive”; for `CCC(C)N(C)C(=O)c1cc2ccccc2c(-c2ccccc2Cl)n1` (stereo not given): “inactive”.
The same measure, in the same setting: the same measure for `CCOc1ccc(NC(=O)CC(C)=O)cc1`: “inactive”; for `COc1ccc(C(C)=O)cc1`: “inactive”.
Take `O=C(O)COC(=O)Cc1ccccc1Nc1c(Cl)cccc1Cl`: the fluorescence, % of Rose Bengal was -0.0238% [at 18.6 µM].
For `COCCCCCCCCOCCC[Si](C)(O[Si](C)(C)C)O[Si](C)(C)C`, the compound was classed as inactive.
In the case of `CCCCOC(=O)/C=C\C(=O)OCCCC`, the result was inactive.
Turning to `CC(=O)OC/C=C/c1ccccc1`, the outcome was inactive.
On the same count and under the same terms, the same measure for `CC(Cc1cccc(C(F)(F)F)c1)NCCOC(=O)c1ccccc1` (stereo not given): “inactive”.
With `CN(C(=O)CCCOc1ccc2[nH]c(=O)ccc2c1)C1CCCCC1`, the outcome was inactive.
For `CC(=O)CC(=O)c1ccccc1`, the outcome was inactive.
Still for that read-out and setting: the same measure for `O=C1CCCCCO1`: “inactive”; for `Cn1sccc1=O`: “inactive”.
Take `CC(=O)Nc1ccc(/C=N/NC(N)=S)cc1`: the call was inactive.
Turning to `CC(C)NCC(O)c1cc(O)cc(O)c1` (stereo not given), the outcome was inactive.
In the case of `COc1ccc(OC)c(OC)c1`, the compound was called inactive.
For the compound `NCc1ccccc1`, the outcome was inactive.
The same measure, in the same setting: the same measure for `CCCCCCCCC(CO)CCCCCC` (stereo not given): “inactive”.
